# Source: PubChem (several laboratories)
# Cav32 inh = Cav3.2 calcium influx blockers – cell-based, Fluo-4 calcium fluorescence, FDSS, MLSMR library, primary screen | Voltage-dependent T-type calcium channel subunit alpha-1H (Homo sapiens), O95180 | 100,000 tested, 4% active | AID 449739, 2010 | Cav3.2-expressing cells; hits give low values | B-score at 10 µM;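 active means single-dose well whose peak fluorescence ratio is a statistical outlier from its plate by either plate-standardised score or position-corrected B-score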
# M1 antagonist = antagonists of rat M1 muscarinic receptor | B-score at 10 µM | 64,000 tested, 3.4% active | AID 628, 2007 | CHO-M1 cells, Fluo-4 calcium, ACh EC80 antagonist mode; hits give low values | Muscarinic acetylcholine receptor M1 (Rattus norvegicus), P08482;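 active means calcium fluorescence response, raw or row-and-column corrected B-score, differing from the plate sample mean either way at a set confidence level, mostly lower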
# PLAP act = PLAP enzyme activators, biochemical, luminescence, HTS | purified PLAP enzyme, luminescent substrate read-out; hits give high values | Alkaline phosphatase, placental type (Homo sapiens), P05187 | activation fold at 20 µM | 96,000 tested, 1.2% active; in the data active means activation fold above about 2
# Target sequence (P05187 whole entry, looked up): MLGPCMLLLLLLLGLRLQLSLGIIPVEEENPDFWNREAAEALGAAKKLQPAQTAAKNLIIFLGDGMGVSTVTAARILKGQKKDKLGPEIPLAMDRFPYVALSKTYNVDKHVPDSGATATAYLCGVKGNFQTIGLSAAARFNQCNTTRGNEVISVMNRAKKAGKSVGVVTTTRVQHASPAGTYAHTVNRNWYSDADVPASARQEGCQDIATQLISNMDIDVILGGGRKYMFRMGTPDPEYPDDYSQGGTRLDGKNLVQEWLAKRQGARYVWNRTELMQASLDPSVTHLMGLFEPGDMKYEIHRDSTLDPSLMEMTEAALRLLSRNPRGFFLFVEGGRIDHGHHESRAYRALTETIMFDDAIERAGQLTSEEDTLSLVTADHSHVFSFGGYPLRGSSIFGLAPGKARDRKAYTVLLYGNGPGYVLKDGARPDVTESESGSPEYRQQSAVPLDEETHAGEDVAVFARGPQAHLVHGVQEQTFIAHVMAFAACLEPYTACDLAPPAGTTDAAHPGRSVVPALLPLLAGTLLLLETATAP
# M1 ag = M1 muscarinic receptor agonists, primary screen, CHO-M1 cells, Fluo-4 calcium, agonist mode; Fluo-4 calcium fluorescence; hits give high values; B-score at 10 µM; 64,000 tested, 3% active;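 active means fluorescence rise, raw or as B-score row- and column-corrected plate score, outside the 99.7% band of its plate's samples, either direction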
# * marks the source's active call; other numbers are inactive results; . = no result given. Compounds with a hit are over-represented: about 7.6% of the library has one in this group of screens.
SMILES,Cav32 inh,M1 antagonist,PLAP act,M1 ag
C/C(=N\NC(=O)c1cccc(Cl)c1)c1cccc(NC(=O)c2ccco2)c1,-5.5*,.,1.5,.
Cc1cc(C(=O)CSc2nnc(N)s2)c(C)n1-c1c(C)n(C)n(-c2ccccc2)c1=O,0.88,.,1.6,.
CS(=O)(=O)c1ccc(CNC(=O)C2(C(F)(F)F)CC(CCCO)CCCO2)cc1 (centres undefined),-0.092,.,.,.
CCC(C)(C)NC(=O)CN(C(=O)CNS(=O)(=O)c1ccc(C)cc1)c1ccc2c(c1)OCCO2,.,1.4,2*,2.6
FC(F)Sc1ccc(NC(=S)NCC2CCCCC2)cc1,-5.7*,.,1.7,.
CC(=O)c1ccc(-n2nncc2C)cc1,-0.033,0.73,0.8,0.23
CN1CCN(C(=O)C(C(=O)c2ccc(F)cc2)n2ccccc2=O)CC1 (centres undefined),-0.44,.,1,.
COc1ccc2[nH]c(=S)[nH]c2c1,-0.38,0.17,2.6*,0.096
O=C(Nc1ccc(S(=O)(=O)N2CCN(Cc3ccccc3)CC2)cc1)c1cnccn1,-0.56,-0.69,1.1,-0.89
Cc1ccc(Cn2ccc(NC(=O)CCSc3nc(-c4ccco4)cc(C(F)(F)F)n3)n2)cc1,-9*,0.02,1.3,0.27
COc1ccc(NC(=O)Cn2nc(C(F)(F)F)c3c2CCCC3)cc1OC,0.0017,.,.,.
O=C(O)C1CC(O)CN1C(=O)c1ccco1 (centres undefined),0.32,.,0.9,.
Cc1ccc2cc(C)c3nnc(SCC(=O)Nc4nc5c(s4)CCCC5)n3c2c1C,-5.3*,.,1.4,.
CSc1ccc(S(=O)(=O)Nc2ccc(F)cc2)cc1,-5.1*,-1.4,1.1,-1.4
O=C(O)c1ccccc1S(=O)(=O)NCC(O)COc1ccc(Br)cc1 (centres undefined),0.37,-0.079,1.2,-0.65
CCCc1cc(=O)n2[nH]c(NCc3ccc(Cl)cc3Cl)nc2n1,-2.9,0.034,0.9,0.73
Cc1ccc(NC(=O)C(Cc2ccccc2)N2C(=O)C3C4CCC(C4)C3C2=O)cc1Cl (centres undefined),-5.8*,.,1.2,.
COC(=O)c1ccccc1NC(=O)Cn1c(SC)c(F)cnc1=O,0.26,1*,1.4,0.28
COc1ccc(-n2c(COc3ccc(Cl)cc3)nnc2SCc2ccc(C#N)cc2)cc1,-4.3*,.,0.8,.
O=C(c1ccccc1NS(=O)(=O)c1ccc(Br)s1)N1CCCC1,-1.8,-0.4,1.3,1.8
S=c1[nH]nc(-c2cc(-c3ccco3)[nH]n2)n1-c1ccccc1,2,.,2.1*,.
CCCNC(=O)NC(=O)CSc1ccc2c(c1)OCCO2,-0.028,.,1,.
Cc1nn(C(C)C(=O)NCc2ccccc2Cl)c(=O)c2c1sc1ccccc12 (centres undefined),-0.69,.,1.4,.
O=C(Nc1nc(N2C(=O)c3ccccc3C2=O)n(-c2ccccc2)n1)c1ccc(F)cc1,-0.69,.,2.1*,.
O=C1CCN(C(=O)c2ccccc2)C2CCCCC12 (centres undefined),1.3,0.68,0.9,-0.028
SMILES,Cav32 inh,M1 antagonist,PLAP act,M1 ag
CNC(=S)N1N=C(c2ccc(C)cc2)CC1c1ccc(Br)cc1 (centres undefined),-6.3*,.,0.9,.
Cc1ccccc1Cn1cnc2c(cnn2C(C)(C)C)c1=O,-2.6,-0.16,1,-0.62
COC(=O)c1sccc1NC(=O)CSc1cc(Cl)ccc1Cl,.,.,0.7,.
CCn1c(SCC(=O)NC(=O)NCc2ccco2)nnc1-c1cccs1,0.44,.,0.9,.
O=C(CSC1=NCCS1)Nc1nc2ccccc2s1,-0.62,.,.,.
Cc1occc1C(=O)Nc1cccc(C(=O)NCc2ccccc2)c1,-3.8*,1.3,1,-1.8
Cc1ccc(NC(=O)CSc2nc3ccccc3c(=O)n2CCCN2CCCCC2)cc1C,-3.1,.,2.6*,.
CCOc1ccc(CNn2nnnc2N)cc1,0.89,.,0.8,.
OCCn1c(-c2ccc3c(c2)OCO3)csc1=Nc1ccccc1,-5.4*,-0.48,1.5,0.032
Clc1cccc(CSc2nnc(-c3cccnc3)n2Cc2ccco2)c1,1.3,-0.29,1.5,-0.2
Cc1cc2ccccc2c(=O)n1CC(=O)NCC(=O)N1CCN(c2ccccc2F)CC1,-3.8*,-0.15,1,0.47
COc1ccc(C2CC(c3ccccc3)n3nc(NC(=O)c4cccs4)nc3N2)cc1 (centres undefined),.,-0.11,1.9,-0.76
Cc1cc2cc(CN(Cc3ccco3)C(=O)C3CCCCC3)c(=O)[nH]c2cc1C,-9.3*,-0.71,0.9,0.13
COCCN(C(=O)c1ccco1)C(C(=O)NC1CCCC1)c1cccs1 (centres undefined),0.0045,.,.,.
Cc1cccc(NC(=S)NN(Cc2ccccc2)c2ccccc2)c1C,-4.9*,.,1,.
Cc1ccc(OCc2nc(C#N)c(N3CCN(Cc4ccccc4)CC3)o2)cc1,-5.9*,-0.023,1.2,0.81
Cc1ccc2[nH]c(=O)c(CN(Cc3ccc4c(c3)OCO4)Cc3nnnn3Cc3ccco3)cc2c1,-5.8*,-0.00094,1.4,-1.2
CCOC(=O)c1nn(-c2ccccc2)c(-c2ccccc2)c1C(=O)c1ccccc1,0.59,.,0.9,.
CCOc1ccccc1NC(=O)NC1CC2CCCC(C1)N2Cc1nnnn1CCc1ccccc1 (centres undefined),.,0.26,1.4,0.03
COC(=O)C(C)N(C(=O)c1cccc2ccccc12)c1c(C)cccc1C (centres undefined),-7.1*,.,1.3,.
CN(CCOc1ccccc1)S(=O)(=O)c1ccc2oc3ccccc3c2c1,-5.4*,.,0.9,.
CC(C)C(C(=O)N1CCOCC1)N1C(=O)c2ccccc2C1=O (centres undefined),0.46,-0.61,0.9,0.0065
COC(=O)C(NC(=O)c1ccccc1C)(Nc1ncc(S(=O)(=O)c2ccc([N+](=O)[O-])cc2)s1)C(F)(F)F (centres undefined),-7.8*,.,1.3,.
O=C1CCCN1CN(C(=O)c1ccccc1)c1ccc(F)cc1,0.95,0.28,1.1,0.33
Cc1ccc2nc(SCCC(=O)O)cc(C)c2c1,1.7,.,1.2,.
Cc1cc(C)c(N=C2CCCN2Cc2ccccc2)c(C#N)c1,-4.8*,.,.,.
COCCNC(=O)c1c(N)n(-c2cccc(C)c2)c2nc3ccccc3nc12,-6.1*,-0.36,1.6,0.017
Cc1cc(Cl)ccc1NC(=S)NCCC(c1ccccc1)c1ccccc1,-3.6*,.,1.3,.
Cc1ccc(-c2noc(CCC(=O)N3CCN(c4cccc(C(F)(F)F)c4)CC3)n2)cc1,.,-0.039,1,0.23
CCOc1cc(CNc2ncnc3nc[nH]c23)ccc1OC,.,1.2,2.2*,0.94
